{"source": "PubChem BioAssay (EPA / NIEHS)", "note": "Results filed as inconclusive are left out. Active and inactive are the calls of the source. The calls were made as follows: active = hit-call score of the fitted dose curve at least 0.9, where 1 is the maximum; inconclusive = response in the unintended direction; inactive = score below 0.9."}
{"target": "human Matrix Metalloproteinase-1 (MMP1), MMP1 (gene 4312) (UniProt P03956)", "sequence (P03956 whole entry, looked up)": "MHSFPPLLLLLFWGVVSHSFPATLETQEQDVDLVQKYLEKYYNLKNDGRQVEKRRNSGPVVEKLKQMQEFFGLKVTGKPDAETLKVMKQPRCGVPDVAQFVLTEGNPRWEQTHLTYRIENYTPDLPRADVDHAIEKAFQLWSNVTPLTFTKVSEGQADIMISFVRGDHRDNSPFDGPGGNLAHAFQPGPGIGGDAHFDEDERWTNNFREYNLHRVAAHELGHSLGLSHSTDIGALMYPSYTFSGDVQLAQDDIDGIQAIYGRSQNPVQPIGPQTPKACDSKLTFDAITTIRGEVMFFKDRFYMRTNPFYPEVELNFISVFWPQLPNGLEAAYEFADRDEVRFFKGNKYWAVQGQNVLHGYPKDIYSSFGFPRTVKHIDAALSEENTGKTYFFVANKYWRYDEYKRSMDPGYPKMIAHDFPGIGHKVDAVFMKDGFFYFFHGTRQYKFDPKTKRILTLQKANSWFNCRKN", "test": "NVS_ENZ_hMMP1: NovaScreen (NVS) Enzymatic Assay for human Matrix Metalloproteinase-1 (MMP1) (AID 2283181)", "procedure": "NVS_ENZ_hMMP1 is a biochemical, single-readout assay that uses extracted gene-proteins in a cell-free assay. Measurements were taken 1 hour after chemical dosing in a 96-well plate.NVS_ENZ_hMMP1 is one of one assay component(s) measured or calculated from the NVS_ENZ_hMMP1 assay. It is designed to make measurements of enzyme activity, a form of enzyme reporter, as detected with fluorescence intensity signals by Fluorescence technology.Data from the assay component NVS_ENZ_hMMP1 was analyzed into 1 assay endpoint. This assay endpoint, NVS_ENZ_hMMP1, was analyzed in the positive analysis fitting direction relative to DMSO as the negative control and baseline of activity. Using a type of enzyme reporter, loss-of-signal activity can be used to understand changes in the enzymatic activity as they relate to the gene MMP1. Furthermore, this assay endpoint can be referred to as a primary readout, because this assay has produced multiple assay endpoints where this one serves a enzymatic activity function. To generalize the intended target to other relatable targets, this assay endpoint is annotated to the protease intended target family, where the subfamily is matrix metalloproteinase.\nBinding assays used specific radioligands (tritiated, iodinated) with non-radioactive competitive displacement ligands in agonist or antagonist protocols (as indicated) and various reference compounds and inhibitors to titrate specific binding to receptors and transporters. Most enzyme assays (CYPs, kinases, phosphatases, proteases, HDACs) used recombinant protein and specific substrates (fluorescence mostly, some colorimetric and radioactive) and inhibitors, followed by a biochemical separation of substrate and product. All assays for the biochemical HTS were initially run in duplicate at a single concentration (10 uM for CYP450 assays and 25 uM for all others). Assay-chemical combinations meeting a pre-defined threshold (e.g., 30% inhibition and other criteria defined below) were then run in singleton concentration-response format with maximum concentration of 20 uM for CYPs and 50 uM for all others. Each assay was run with positive and negative controls, and concurrent controls on every plate. The follow-up (secondary) screen tested active chemical-pairs in concentration series, as well as a few additional assays not tested in the primary screen, some selected negative inactives, and several cases re-run in the concentration series for confirmatory purposes."}
{"smiles": "C=CCOC(Cn1ccnc1)c1ccc(Cl)cc1Cl", "note": "(stereo not given)", "AC50": "14 µM (active)"}
{"smiles": "CCCCCCCCCC", "outcome": "inactive"}
{"smiles": "CC(C)c1cccc(C(C)C)c1NC(=O)NS(=O)(=O)c1cc(C(C)(C)O)co1", "AC50": "37.1 µM (active)"}
{"smiles": "O=C(N[C@@H](Cc1ccccc1)[C@@H](O)C(=O)N1C[C@@H](O)[C@@H](O)C1)c1cc2cc(Cl)ccc2[nH]1", "outcome": "inactive"}
{"smiles": "O=C1c2c(O)cccc2Cc2cccc(O)c21", "AC50": "15.7 µM (active)"}
{"smiles": "O=C(NO)C1(NS(=O)(=O)c2ccc(Oc3ccc(F)cc3)cc2)CCOCC1", "AC50": "17.9 µM (active)"}
{"smiles": "Cc1ccc(S(=O)(=O)NC(=O)NN2CCCCCC2)cc1", "AC50": "6.9 µM (active)"}
{"smiles": "CCCCc1nc2cccnc2n1Cc1ccc(-c2ccccc2-c2nnn[nH]2)cc1", "AC50": "2.25 µM (active)"}
{"smiles": "CC(=O)O[C@]1(C(C)=O)CC[C@H]2[C@@H]3C=C(Cl)C4=CC(=O)[C@@H]5C[C@@H]5[C@]4(C)[C@H]3CC[C@@]21C", "outcome": "inactive"}
{"smiles": "FC(F)(F)C(F)(F)C(F)(F)C(F)(F)C(F)(F)C(F)(F)CCI", "outcome": "inactive"}
{"smiles": "COc1ccc([N+](=O)[O-])cc1N", "AC50": "10.8 µM (active)"}
{"smiles": "Cc1c(C)c2c(c(C)c1O)CCC(C)(COc1ccc(CC3SC(=O)NC3=O)cc1)O2", "note": "(stereo not given)", "AC50": "6.75 µM (active)"}
{"smiles": "CN(C)c1ccc(N=NS(=O)(=O)O)cc1", "outcome": "inactive"}
{"smiles": "CCOC(=O)O[C@H](C)OC(=O)c1ccc2c(c1)cc(C(=O)NC1CCN(C(C)C)CC1)n2Cc1cc(-c2ccc(Cl)s2)on1", "outcome": "inactive"}
{"smiles": "O=P(OC(CCl)CCl)(OC(CCl)CCl)OC(CCl)CCl", "outcome": "inactive"}
{"smiles": "c1ccc(C(O[C@@H]2CCCN(CCc3ccc4c(c3)OCO4)C2)c2ccccc2)cc1", "AC50": "8.81 µM (active)"}
{"smiles": "NC(=O)c1nc(-c2cccc(-c3cc(F)ccc3OCC(F)(F)C(F)(F)F)c2)n[nH]1", "AC50": "1.27 µM (active)"}
{"smiles": "CC(=O)S[C@H](C(=O)N[C@H]1Cc2ccccc2[C@H]2CCC[C@@H](C(=O)O)N2C1=O)C(C)C", "outcome": "inactive"}
{"smiles": "CCc1nn(C2CCCCC2)c2cc(C3(C#N)CCC(C(=O)O)CC3)ccc12", "note": "(stereo not given)", "AC50": "12.1 µM (active)"}
{"smiles": "COc1ccc2cc(S(=O)(=O)N[C@H](CC(=O)N[C@H](Cc3ccc(CN4[C@H](C)CCC[C@@H]4C)cc3)C(=O)N(C)C(C)C)c3ccc4c(c3)OCO4)ccc2c1", "outcome": "inactive"}
{"smiles": "O=C(O)CCN(C1(C(=O)NO)CCCC1)S(=O)(=O)c1ccc(Oc2ccc(F)cc2)cc1", "AC50": "3.49 µM (active)"}
{"smiles": "CN1CCN(Cc2cc(-c3ccc4[nH]c(=O)oc4c3)co2)[C@@H](c2ccc(F)cc2)C1", "AC50": "10.5 µM (active)"}
{"smiles": "C=CCCCCCCCCCCCC", "outcome": "inactive"}
{"smiles": "Cn1cnc2c1c(=O)[nH]c(=O)n2C", "outcome": "inactive"}
{"smiles": "CCCCCCCCOC(=O)c1cc(O)c(O)c(O)c1", "AC50": "13.9 µM (active)"}
{"smiles": "CCCOC(=O)c1cc(O)c(O)c(O)c1", "AC50": "16.1 µM (active)"}
{"smiles": "CCCCCCCCCCCCCCOS(=O)(=O)O", "outcome": "inactive"}
{"smiles": "O=C(O)c1cccc(C(=O)O)c1", "AC50": "13 µM (active)"}
{"smiles": "COc1ccc2sc(C(=O)Nc3nnn[nH]3)c(OC(C)C)c2c1", "outcome": "inactive"}
{"smiles": "COC(=O)c1ccccc1O", "outcome": "inactive"}
{"smiles": "O=[N+]([O-])c1ccc(O)cc1", "AC50": "16.9 µM (active)"}
{"smiles": "NCCO", "outcome": "inactive"}
{"smiles": "CCCCCCCCCCCCCCCCOS(=O)(=O)O", "AC50": "4.54 µM (active)"}
{"smiles": "Cc1ccc([N+](=O)[O-])cc1N", "outcome": "inactive"}
{"smiles": "CC(C)(C)c1csc(-c2cc3cc(OCc4ccccc4CC(=O)O)ccc3o2)n1", "AC50": "22.5 µM (active)"}
{"smiles": "CCc1cc(C2=C(C(=O)O)N(c3ccccc3C(F)(F)F)S(=O)(=O)c3ccccc32)cc2c1OCO2", "AC50": "12.3 µM (active)"}
{"smiles": "CO[C@@H]1COCC[C@@H]1N[C@@H]1CC[C@@](C(=O)N2CCc3ncc(C(F)(F)F)cc3C2)(C(C)C)C1", "outcome": "inactive"}
{"smiles": "CCc1cc(SCc2sc(-c3ccc(C(F)(F)F)cc3)nc2CN2CCN(c3ccc(OC)cc3)CC2)ccc1OCC(=O)O", "AC50": "1.06 µM (active)"}
{"smiles": "CCCCCC(=O)O", "outcome": "inactive"}
{"smiles": "S=C(S)NCCNC(=S)S.[Mn+2].[S-]C([S-])=NCCN=C([S-])[S-].[Zn+2]", "outcome": "inactive"}
